# Source: paper PMC7862700, “An all-to-all approach to the identification of sequence-specific readers for epigenetic DNA modifications on cytosine”
# What was measured:
# Assay in all cases: DAPPL (digital affinity profiling via proximity ligation, sequencing); 10 mM Tris-HCl pH 7.5, 50 mM NaCl, 1 mM DTT, 4% glycerol, room temperature, 30 min; GST-TFs on glutathione beads, 16-mer random dsDNA library, 0.1% formaldehyde crosslink after washing; high values mean tight binding
# [1] = molecular target: T1, EHF (Homo sapiens, UniProt Q9NZC4 1-300); conditions: protein: recombinant; tags: N-terminal GST; dsDNA, one strand shown
# T1 sequence: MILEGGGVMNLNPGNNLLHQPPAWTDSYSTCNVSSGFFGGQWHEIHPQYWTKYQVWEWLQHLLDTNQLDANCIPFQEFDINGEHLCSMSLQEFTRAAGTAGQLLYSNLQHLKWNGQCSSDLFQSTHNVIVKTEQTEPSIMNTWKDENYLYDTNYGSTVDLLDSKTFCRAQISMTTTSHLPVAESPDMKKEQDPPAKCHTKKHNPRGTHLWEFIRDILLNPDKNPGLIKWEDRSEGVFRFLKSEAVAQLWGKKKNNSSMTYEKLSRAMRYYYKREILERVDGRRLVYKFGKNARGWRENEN
# How it was run: (§1)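 Sequencing on an Illumina NextSeq500 followed washing, crosslinking with 0.1% formaldehyde, proximity ligation (BsaI/T4 ligase, 1 h, 37 °C) and PCR amplification of pools that had been incubated for 30 min at room temperature with 200 nmole of a random double-stranded 16-mer DNA library in Tris/NaCl/DTT/glycerol buffer. Each pool held DNA-barcoded human transcription factors, expressed in yeast as GST fusions and captured on glutathione beads, plus a tag-only sample. Binding signal is a hexamer's read frequency for a factor divided by its frequency in the tag-only sample.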
# [2] = molecular target: T2, ELK3 (Homo sapiens, UniProt P41970 1-407); conditions: protein: recombinant; tags: N-terminal GST; dsDNA, one strand shown
# T2 sequence: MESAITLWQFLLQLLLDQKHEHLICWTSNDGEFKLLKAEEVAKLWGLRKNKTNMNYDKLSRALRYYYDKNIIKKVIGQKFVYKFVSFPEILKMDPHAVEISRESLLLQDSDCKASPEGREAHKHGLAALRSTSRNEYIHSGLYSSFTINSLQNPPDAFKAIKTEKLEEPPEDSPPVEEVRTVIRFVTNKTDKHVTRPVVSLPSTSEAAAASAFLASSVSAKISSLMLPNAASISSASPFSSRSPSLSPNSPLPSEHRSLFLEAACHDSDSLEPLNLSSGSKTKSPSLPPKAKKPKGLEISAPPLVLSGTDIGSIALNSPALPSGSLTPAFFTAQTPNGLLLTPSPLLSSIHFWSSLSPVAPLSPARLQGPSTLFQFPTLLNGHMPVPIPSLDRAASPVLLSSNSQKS
# How it was run: as §1
# [3] = molecular target: HSF1 (Homo sapiens, UniProt Q00613 1-529); conditions: protein: recombinant; tags: N-terminal GST; chain copies: 3; dsDNA, one strand shown
# Chain of HSF1 (Q00613 whole entry): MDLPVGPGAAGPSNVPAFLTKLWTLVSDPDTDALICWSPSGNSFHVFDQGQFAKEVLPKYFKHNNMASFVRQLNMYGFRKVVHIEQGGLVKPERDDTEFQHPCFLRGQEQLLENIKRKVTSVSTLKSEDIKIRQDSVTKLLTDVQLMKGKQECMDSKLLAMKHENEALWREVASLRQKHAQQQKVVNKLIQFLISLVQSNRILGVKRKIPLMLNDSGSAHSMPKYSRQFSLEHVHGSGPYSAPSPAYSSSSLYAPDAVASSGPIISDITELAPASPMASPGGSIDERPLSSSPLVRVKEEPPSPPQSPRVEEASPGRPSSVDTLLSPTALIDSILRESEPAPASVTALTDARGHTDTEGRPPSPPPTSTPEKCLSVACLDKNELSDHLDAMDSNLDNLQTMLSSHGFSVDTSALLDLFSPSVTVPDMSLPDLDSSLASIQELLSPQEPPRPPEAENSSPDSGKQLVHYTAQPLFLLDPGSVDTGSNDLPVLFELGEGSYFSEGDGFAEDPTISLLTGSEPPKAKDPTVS
# How it was run: as §1
# [4] = molecular target: ELF4 (Homo sapiens, UniProt Q99607 1-663); conditions: protein: recombinant; tags: N-terminal GST; dsDNA, one strand shown
# Chain of ELF4 (Q99607 whole entry): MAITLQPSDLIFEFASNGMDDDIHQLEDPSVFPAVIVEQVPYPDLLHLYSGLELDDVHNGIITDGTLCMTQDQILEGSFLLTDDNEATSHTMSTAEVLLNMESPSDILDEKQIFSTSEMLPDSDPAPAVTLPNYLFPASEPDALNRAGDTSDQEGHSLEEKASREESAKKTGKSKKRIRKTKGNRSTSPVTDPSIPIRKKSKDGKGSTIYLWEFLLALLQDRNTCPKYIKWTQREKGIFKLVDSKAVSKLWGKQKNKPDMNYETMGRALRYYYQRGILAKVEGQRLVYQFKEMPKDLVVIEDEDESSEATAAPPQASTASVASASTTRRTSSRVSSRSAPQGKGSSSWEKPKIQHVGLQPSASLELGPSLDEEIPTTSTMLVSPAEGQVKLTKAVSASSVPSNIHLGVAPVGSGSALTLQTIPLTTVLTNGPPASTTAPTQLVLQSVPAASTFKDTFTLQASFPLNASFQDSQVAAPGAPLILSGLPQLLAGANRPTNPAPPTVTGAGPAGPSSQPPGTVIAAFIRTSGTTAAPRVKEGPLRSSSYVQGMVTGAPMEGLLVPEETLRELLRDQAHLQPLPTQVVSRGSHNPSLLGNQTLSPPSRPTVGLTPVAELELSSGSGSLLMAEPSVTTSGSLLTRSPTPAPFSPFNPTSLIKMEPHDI
# How it was run: as §1
# [5] = molecular target: T3, ELK4 (Homo sapiens, UniProt P28324-2 1-405); conditions: protein: recombinant; tags: N-terminal GST; dsDNA, one strand shown
# T3 sequence: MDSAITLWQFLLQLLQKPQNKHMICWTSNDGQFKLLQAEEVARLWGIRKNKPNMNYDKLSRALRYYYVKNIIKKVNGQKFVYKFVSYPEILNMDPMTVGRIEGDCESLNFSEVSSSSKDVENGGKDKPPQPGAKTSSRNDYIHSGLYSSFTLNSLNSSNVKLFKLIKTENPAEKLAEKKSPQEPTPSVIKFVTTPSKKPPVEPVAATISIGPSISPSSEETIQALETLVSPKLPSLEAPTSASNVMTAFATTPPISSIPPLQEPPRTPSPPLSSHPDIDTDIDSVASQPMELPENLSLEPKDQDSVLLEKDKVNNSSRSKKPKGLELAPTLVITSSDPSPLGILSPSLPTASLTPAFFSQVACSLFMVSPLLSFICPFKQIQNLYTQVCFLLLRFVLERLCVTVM
# How it was run: as §1
# [6] = molecular target: T4, ELF3 (Homo sapiens, UniProt P78545 1-371); conditions: protein: recombinant; tags: N-terminal GST; dsDNA, one strand shown
# T4 sequence: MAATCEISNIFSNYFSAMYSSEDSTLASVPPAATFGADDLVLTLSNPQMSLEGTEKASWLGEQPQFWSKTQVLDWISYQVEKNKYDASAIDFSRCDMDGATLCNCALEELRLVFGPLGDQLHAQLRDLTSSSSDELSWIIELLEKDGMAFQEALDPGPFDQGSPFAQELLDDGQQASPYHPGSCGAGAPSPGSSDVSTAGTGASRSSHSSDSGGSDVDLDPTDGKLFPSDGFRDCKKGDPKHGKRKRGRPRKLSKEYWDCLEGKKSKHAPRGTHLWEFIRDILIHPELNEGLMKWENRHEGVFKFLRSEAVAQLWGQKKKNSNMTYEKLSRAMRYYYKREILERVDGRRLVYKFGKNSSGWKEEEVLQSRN
# How it was run: as §1
# [7] = molecular target: CRX (Homo sapiens, UniProt O43186 1-299); conditions: protein: recombinant; tags: N-terminal GST; dsDNA, one strand shown
# Chain of CRX (O43186 whole entry): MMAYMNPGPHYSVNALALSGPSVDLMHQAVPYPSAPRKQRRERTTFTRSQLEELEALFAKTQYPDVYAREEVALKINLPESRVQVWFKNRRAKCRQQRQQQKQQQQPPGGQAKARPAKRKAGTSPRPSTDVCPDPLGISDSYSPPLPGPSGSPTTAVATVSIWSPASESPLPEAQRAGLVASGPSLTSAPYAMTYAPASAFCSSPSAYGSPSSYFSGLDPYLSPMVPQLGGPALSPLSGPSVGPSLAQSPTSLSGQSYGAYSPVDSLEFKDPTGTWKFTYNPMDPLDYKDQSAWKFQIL
# How it was run: as §1
# [8] = molecular target: T5, ERF (Homo sapiens, UniProt P50548 1-548); conditions: protein: recombinant; tags: N-terminal GST; dsDNA, one strand shown
# T5 sequence: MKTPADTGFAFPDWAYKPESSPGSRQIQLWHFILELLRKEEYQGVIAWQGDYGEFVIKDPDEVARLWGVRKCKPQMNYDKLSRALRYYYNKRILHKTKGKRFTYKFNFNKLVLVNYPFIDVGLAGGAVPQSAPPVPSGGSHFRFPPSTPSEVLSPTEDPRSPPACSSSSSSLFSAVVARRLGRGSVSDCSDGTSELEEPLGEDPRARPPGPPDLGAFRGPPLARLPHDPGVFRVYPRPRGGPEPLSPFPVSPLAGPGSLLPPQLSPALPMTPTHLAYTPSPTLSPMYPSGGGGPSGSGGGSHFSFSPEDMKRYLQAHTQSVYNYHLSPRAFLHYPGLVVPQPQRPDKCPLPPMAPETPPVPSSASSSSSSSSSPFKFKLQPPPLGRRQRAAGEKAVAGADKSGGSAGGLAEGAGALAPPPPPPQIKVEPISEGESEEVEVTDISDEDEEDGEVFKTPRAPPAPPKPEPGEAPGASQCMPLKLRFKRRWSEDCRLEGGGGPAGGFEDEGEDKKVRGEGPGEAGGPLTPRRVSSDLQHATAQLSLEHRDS
# How it was run: as §1
# [9] = molecular target: T6, ETV3L (Homo sapiens, UniProt Q6ZN32 1-361); conditions: protein: recombinant; tags: N-terminal GST; dsDNA, one strand shown
# T6 sequence: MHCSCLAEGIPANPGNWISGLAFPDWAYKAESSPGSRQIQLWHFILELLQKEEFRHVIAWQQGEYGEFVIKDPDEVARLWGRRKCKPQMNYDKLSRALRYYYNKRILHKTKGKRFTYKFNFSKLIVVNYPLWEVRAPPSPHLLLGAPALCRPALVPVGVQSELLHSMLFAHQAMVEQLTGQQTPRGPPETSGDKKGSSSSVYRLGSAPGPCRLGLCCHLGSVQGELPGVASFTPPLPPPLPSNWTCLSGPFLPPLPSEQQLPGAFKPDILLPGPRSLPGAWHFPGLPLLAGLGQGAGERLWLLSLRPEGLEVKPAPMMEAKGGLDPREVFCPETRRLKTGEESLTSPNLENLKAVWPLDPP
# How it was run: as §1
# [10] = molecular target: T7, ETV3 (Homo sapiens, UniProt P41162-2 1-143); conditions: protein: recombinant; tags: N-terminal GST; dsDNA, one strand shown
# T7 sequence: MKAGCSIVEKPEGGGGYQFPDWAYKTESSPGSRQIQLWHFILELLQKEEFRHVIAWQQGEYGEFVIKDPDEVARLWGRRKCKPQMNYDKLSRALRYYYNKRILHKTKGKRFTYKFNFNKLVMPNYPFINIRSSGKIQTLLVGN
# How it was run: as §1
# [11] = molecular target: T8, ETV2 (Homo sapiens, UniProt O00321 1-342); conditions: protein: recombinant; tags: N-terminal GST; dsDNA, one strand shown
# T8 sequence: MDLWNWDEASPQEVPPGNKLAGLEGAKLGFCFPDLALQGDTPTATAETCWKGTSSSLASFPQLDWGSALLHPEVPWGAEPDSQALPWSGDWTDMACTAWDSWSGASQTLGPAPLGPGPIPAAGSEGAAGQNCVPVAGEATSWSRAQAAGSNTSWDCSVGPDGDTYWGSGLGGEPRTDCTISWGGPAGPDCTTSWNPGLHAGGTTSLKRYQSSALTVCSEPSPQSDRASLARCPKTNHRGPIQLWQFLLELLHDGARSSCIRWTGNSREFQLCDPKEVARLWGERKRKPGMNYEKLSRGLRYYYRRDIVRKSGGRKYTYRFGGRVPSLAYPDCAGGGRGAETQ
# How it was run: as §1
# [12] = molecular target: SPI1 (Homo sapiens, UniProt P17947 1-270); conditions: protein: recombinant; tags: N-terminal GST; dsDNA, one strand shown
# How it was run: as §1
# [13] = molecular target: T9, ERG (Homo sapiens, UniProt P11308 1-479); conditions: protein: recombinant; tags: N-terminal GST; dsDNA, one strand shown
# T9 sequence: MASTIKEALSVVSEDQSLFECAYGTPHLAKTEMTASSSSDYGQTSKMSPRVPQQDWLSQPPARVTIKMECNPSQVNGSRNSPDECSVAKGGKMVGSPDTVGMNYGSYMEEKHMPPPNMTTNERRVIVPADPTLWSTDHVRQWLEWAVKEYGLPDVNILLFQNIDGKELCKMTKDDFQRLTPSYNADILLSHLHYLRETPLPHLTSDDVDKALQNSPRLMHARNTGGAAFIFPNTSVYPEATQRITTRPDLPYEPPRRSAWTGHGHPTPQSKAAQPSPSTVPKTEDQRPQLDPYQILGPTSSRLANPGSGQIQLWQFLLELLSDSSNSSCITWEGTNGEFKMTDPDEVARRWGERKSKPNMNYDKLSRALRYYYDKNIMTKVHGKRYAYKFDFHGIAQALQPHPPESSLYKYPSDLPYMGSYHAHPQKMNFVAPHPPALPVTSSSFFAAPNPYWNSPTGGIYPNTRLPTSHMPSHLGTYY
# How it was run: as §1
# [14] = molecular target: T10, SPDEF (Homo sapiens, UniProt O95238 1-335); conditions: protein: recombinant; tags: N-terminal GST; dsDNA, one strand shown
# T10 sequence: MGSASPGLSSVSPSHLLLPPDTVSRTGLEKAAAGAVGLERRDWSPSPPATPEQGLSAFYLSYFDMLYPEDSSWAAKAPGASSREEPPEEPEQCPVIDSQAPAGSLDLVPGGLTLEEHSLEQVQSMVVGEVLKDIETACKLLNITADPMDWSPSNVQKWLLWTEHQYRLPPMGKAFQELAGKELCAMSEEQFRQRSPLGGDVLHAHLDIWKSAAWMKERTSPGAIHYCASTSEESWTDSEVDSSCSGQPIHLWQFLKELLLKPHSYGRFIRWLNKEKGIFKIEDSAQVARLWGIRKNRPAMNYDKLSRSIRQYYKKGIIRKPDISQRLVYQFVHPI
# How it was run: as §1
sequence,measurement,setting,value
CCAGCT,binding signal,[1],"1.06 fold enrichment (6-mer frequency, TF over GST control)"
same,binding signal,[2],"1.02 fold enrichment (6-mer frequency, TF over GST control)"
same,binding signal,[3],"1.03 fold enrichment (6-mer frequency, TF over GST control)"
same,binding signal,[4],"1.02 fold enrichment (6-mer frequency, TF over GST control)"
same,binding signal,[5],"1.14 fold enrichment (6-mer frequency, TF over GST control)"
same,binding signal,[6],"1.04 fold enrichment (6-mer frequency, TF over GST control)"
same,binding signal,[7],"1.1 fold enrichment (6-mer frequency, TF over GST control)"
same,binding signal,[8],"1.01 fold enrichment (6-mer frequency, TF over GST control)"
same,binding signal,[9],"1.03 fold enrichment (6-mer frequency, TF over GST control)"
same,binding signal,[10],"1 fold enrichment (6-mer frequency, TF over GST control)"
TCGAGA,binding signal,[3],"2.36 fold enrichment (6-mer frequency, TF over GST control)"
same,binding signal,[7],"1.01 fold enrichment (6-mer frequency, TF over GST control)"
ACGCGA,binding signal,[3],"1.04 fold enrichment (6-mer frequency, TF over GST control)"
same,binding signal,[11],"1.02 fold enrichment (6-mer frequency, TF over GST control)"
GTAGAA,binding signal,[12],"1.01 fold enrichment (6-mer frequency, TF over GST control)"
same,binding signal,[3],"1.47 fold enrichment (6-mer frequency, TF over GST control)"
same,binding signal,[6],"1.06 fold enrichment (6-mer frequency, TF over GST control)"
GCATTA,binding signal,[3],"1.16 fold enrichment (6-mer frequency, TF over GST control)"
same,binding signal,[7],"1.64 fold enrichment (6-mer frequency, TF over GST control)"
GTCTGG,binding signal,[3],"1.06 fold enrichment (6-mer frequency, TF over GST control)"
same,binding signal,[11],"1.02 fold enrichment (6-mer frequency, TF over GST control)"
TTCAGA,binding signal,[13],"1.02 fold enrichment (6-mer frequency, TF over GST control)"
same,binding signal,[12],"1.04 fold enrichment (6-mer frequency, TF over GST control)"
same,binding signal,[3],"1.09 fold enrichment (6-mer frequency, TF over GST control)"
same,binding signal,[11],"1.08 fold enrichment (6-mer frequency, TF over GST control)"
same,binding signal,[7],"1.03 fold enrichment (6-mer frequency, TF over GST control)"
same,binding signal,[14],"1.01 fold enrichment (6-mer frequency, TF over GST control)"
AGAGAT,binding signal,[3],"1.16 fold enrichment (6-mer frequency, TF over GST control)"
same,binding signal,[7],"1.38 fold enrichment (6-mer frequency, TF over GST control)"
CGAGAT,binding signal,[3],"1.52 fold enrichment (6-mer frequency, TF over GST control)"
same,binding signal,[11],"1.07 fold enrichment (6-mer frequency, TF over GST control)"
same,binding signal,[7],"1.27 fold enrichment (6-mer frequency, TF over GST control)"
